PubChem BioAssay (EPA / NIEHS)
Several values for one entry are separate records, joined by “and”; a condition that tells them apart may be missing. Equal entries are not always repeated. Records with an inconclusive call do not appear. A structure can be active in one record and inactive in another. Activity calls are given as the source filed them. How the source made its calls: active means hit-call score of the fitted dose curve at least 0.9, where 1 is the maximum; inconclusive means response in the unintended direction; inactive means score below 0.9.

target: Cellular tumor antigen p53 (Homo sapiens) (UniProt P04637); assay: TOX21_p53_BLA_p4_ratio: Tox21 HCT-116 p53 Agonism Beta-lactamase Assay, Ratio, Phase 4 (AID 2283601)
From the text: TOX21_p53_BLA_p4 is a cell-based, single-readout assay that uses HCT116, a human intestinal cell line, […] in a 1536-well plate.TOX21_p53_BLA_p4_ratio is an assay readout measuring reporter gene via receptor activity and designed using inducible reporter (beta lactamase induction) detected with GAL4 b-lactamase reporter gene. The signal is derived from the ratio of cleaved (ch2) to uncleaved (ch1)reporter gene substrate used as the measure of target activity.Data from the assay component TOX21_p53_BLA_p4_ratio was analyzed into 1 assay endpoint. This assay endpoint, TOX21_p53_BLA_p4_ratio, was analyzed in the positive analysis fitting direction relative to DMSO as the negative control and baseline of activity. Using a type of inducible reporter, gain-of-signal activity can be used to understand changes in the reporter gene as they relate to the gene TP53. Furthermore, this assay endpoint can be referred to as a primary readout, because this assay has produced multiple assay endpoints where this ratio serves a reporter gene function to understand target activity. To generalize the intended target to other relatable targets, this assay endpoint is annotated to the DNA binding intended target family, where the subfamily is tumor suppressor.
Thawing Method: Place 14 mL of pre-warmed thaw medium into a 15 mL of conical tub. Remove the vial of cells to be thawed from liquid nitrogen and thaw rapidly by placing at 37C in a water bath with gentle agitation for 1-2 minutes. Decontaminate the vial by wiping with 70% ethanol before opening in a biological safety cabinet. Transfer the vial contents drop-wise into 14 mL of thaw medium in a sterile 15-mL conical tub. Centrifuge cells at 900 rpm for 4 minutes and resuspend in thaw medium. Transfer contents to the T75 tissue culture flask containing Thaw Medium and place flask in a humidified 37C/5% CO2 incubator. Switch to growth medium at first passage.Propagation Method: Aspirate medium, rinse once in DPBS, add 0.25% Trypsin/EDTA and swirl to coat the cell evenly. Add an equal volume of Growth Medium to inactivate Trypsin after 2-3 minutes incubation at 37C. Centrifuge cells at 900 rpm for 4 minutes and resuspend in growth medium. Cell should be passage or fed at least twice a week.Assay Protocol: Harvest cells from culture in growth medium and resuspend in assay medium. 2.2 Dispense 4000 cells/5 uL/well into 1536-well black/clear bottom plates using a Multidrop dispenser. After the cells were incubated at 37C for 5 hours, 23 nL of compounds dissolved in DMSO were transferred to the assay plate by a PinTool resulting in a 217-fold dilution. Incubate the plates for 16 hours at 37C, 5% CO2. Add 1 uL of 6X LiveBLAzer FRET B/G (CCF4-AM) Substrate Mixture to each well using a BioRAPTR dispenser and incubate the plates at room temperature for 2 hours. Measure fluorescence intensity at 460 and 530 nm emission and 405 nm excitation by an Envision detector. Data is expressed as the ratio of 460nm/530nm emissions. Add 4 uL of Cell-titer Glo to each well using BioRAPTR and incubate the plates at room temperature for 2 hours. Measure fluorescence intensity by a VewLux plate reader.

Sequence of Cellular tumor antigen p53 (Homo sapiens) (P04637 whole entry, looked up, the tested form may be a part): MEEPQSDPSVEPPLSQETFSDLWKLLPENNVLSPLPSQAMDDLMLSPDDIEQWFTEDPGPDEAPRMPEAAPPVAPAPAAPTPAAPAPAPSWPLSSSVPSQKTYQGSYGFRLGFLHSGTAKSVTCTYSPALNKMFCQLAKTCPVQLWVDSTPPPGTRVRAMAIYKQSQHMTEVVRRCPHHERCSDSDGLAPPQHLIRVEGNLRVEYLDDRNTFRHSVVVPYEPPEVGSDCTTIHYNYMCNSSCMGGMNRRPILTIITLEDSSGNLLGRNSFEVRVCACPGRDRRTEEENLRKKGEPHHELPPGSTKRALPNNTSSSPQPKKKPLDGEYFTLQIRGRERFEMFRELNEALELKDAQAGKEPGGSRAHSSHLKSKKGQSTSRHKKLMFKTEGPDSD

Compound | outcome | AC50
CCOS(=O)(=O)OCC | inactive | 
C=CC(=O)OCC(CC)(COC(=O)C=C)COC(=O)C=C | inactive | 69.1 µM (active)
CC1(C)CN=C(NN=C(/C=C/c2ccc(C(F)(F)F)cc2)/C=C/c2ccc(C(F)(F)F)cc2)NC1 | inactive | 
CCOc1ccc(C(C)(C)COCc2cccc(Oc3ccccc3)c2)cc1 | inactive | 
Nc1ccc(Cl)cc1 | inactive | 
O=P(OCC(Br)CBr)(OCC(Br)CBr)OCC(Br)CBr (stereo not given) |  | 75.7 µM (active) and 73.6 µM (active)
CCCCc1ccc(O)cc1 | inactive | 
CCCCN(CCCC)N=O | inactive | 
ClC1=C(Cl)C2(Cl)C3C(Cl)C(Cl)CC3C1(Cl)C2(Cl)Cl (stereo not given) | inactive | 63.5 µM (active)
[N-]=[N+]=[N-] | inactive | 
FC(F)(F)c1ccc(Cl)cc1 | inactive | 
O=c1[nH]c2ccccc2c(=O)o1 | inactive | 
Cc1ccc(N)cc1N | inactive | 14.7 µM (active)
CNC(=O)Oc1ccc(N(C)C)c(C)c1 | inactive | 
COP(=O)(O)OC | inactive | 
OCC1CO1 (stereo not given) | inactive | 
CCCCC(CC)COC(=O)c1c(Br)c(Br)c(Br)c(Br)c1C(=O)OCC(CC)CCCC (stereo not given) | inactive | 
O=c1ssc(Cl)c1Cl | inactive | 
CCOP(=S)(OCC)SCn1nnc2ccccc2c1=O | inactive | 

Compound | outcome | AC50
CC(Cc1ccc(OCC(=O)O)cc1)NCC(O)c1csc(C(F)(F)F)n1 (stereo not given) | inactive | 
O=C(O)C1C(C(=O)O)C2(Cl)C(Cl)=C(Cl)C1(Cl)C2(Cl)Cl (stereo not given) | inactive | 
CCCCOCCOP(=O)(OCCOCCCC)OCCOCCCC | inactive | 
O=NN1CCCC1 | inactive | 
c1ccc2c(c1)Nc1ccccc1S2 | inactive | 
O=S1(=O)OCC2C(CO1)C1(Cl)C(Cl)=C(Cl)C2(Cl)C1(Cl)Cl (stereo not given) | inactive | 
Cc1c([N+](=O)[O-])cc2c(c1[N+](=O)[O-])C(C)(C)CC2(C)C | inactive | 
Cc1cccc(N)c1 | inactive | 
ClC(Cl)(Cl)c1ccccc1 | inactive | 
CCC1(c2ccccc2)C(=O)N=C(O)NC1=O (stereo not given) | inactive | 
CCCCOCC1CO1 (stereo not given) | inactive | 
CCN(CC)C1CCCCC1 | inactive | 
CCC(C)(C)c1ccc(O)cc1 | inactive | 
CO/N=C(/C(=O)OC)c1ccccc1COc1ccccc1C | inactive | 
Cc1ccc2c(c1N)C(=O)c1ccccc1C2=O | inactive | 
c1cc2c3c(cccc3c1)CC2 | inactive | 
CCOC(=O)c1ccccc1C(=O)OCC | inactive | 
CCOP(=S)(NC(C)C)Oc1ccccc1C(=O)OC(C)C (stereo not given) | inactive | 
